Our source for the binding signal values is article PMC8384837, “Expanding the binding specificity for RNA recognition by a PUF domain”.

Where a chain is given by its changes, count along the chain named.

What all share (test): yeast three-hybrid, YBZ-1, SC-Leu-His + 0.5 mM 3-AT, 4 days
Common to all, as to settings: tags: N-Gal4 AD-HA kept; label: inside an RPR1-promoter hybrid RNA with tandem MS2 sites; ssRNA

The target in one assay is PUM1 PUF domain R2-KRG (Homo sapiens, UniProt Q14671 828-1176, N899K;Y900R;Q903G). A digest of the protocol: (§1)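 Matching RNA elements and Pumilio-1 PUF domain libraries, randomized at the three base-contacting residues of every repeat, were co-expressed from a centromeric plasmid in strain YBZ-1 (LexA–MS2 coat fusion, HIS3 reporter). The repeat regions were PCR-amplified and Illumina-sequenced from cells grown four days on SC-Leu (input) or SC-Leu-His + 0.5 mM 3-AT (selection). The interaction score is the log change in variant frequency from input to selection. It is computed in log2, with a pseudocount of 1 for absent variants.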

For another assay, the target named is PUM1 PUF domain R7-KYN (Homo sapiens, UniProt Q14671 828-1176, S1079K;N1080Y;E1083N). A digest of the protocol: as §1
Another assay deals with PUM1 PUF domain R3-IRT (Homo sapiens, UniProt Q14671 828-1176, C935I;Q939T). The essentials:
as §1

A further assay concerns the target T1, PUM1 PUF domain R6-IYL (Homo sapiens, UniProt Q14671 828-1176, N1043I;Q1047L).
T1 sequence: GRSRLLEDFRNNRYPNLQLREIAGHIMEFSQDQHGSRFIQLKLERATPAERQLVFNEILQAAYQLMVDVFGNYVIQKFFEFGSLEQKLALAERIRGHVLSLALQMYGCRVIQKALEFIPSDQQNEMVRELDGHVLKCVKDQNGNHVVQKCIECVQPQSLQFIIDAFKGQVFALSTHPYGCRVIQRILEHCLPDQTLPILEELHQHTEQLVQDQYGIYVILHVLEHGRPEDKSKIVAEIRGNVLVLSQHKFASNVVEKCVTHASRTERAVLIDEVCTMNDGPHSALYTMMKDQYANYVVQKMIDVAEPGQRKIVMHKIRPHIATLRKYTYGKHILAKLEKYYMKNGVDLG
The essentials: as §1

For the next assay, the target named is T2, PUM1 PUF domain R6-SYA (Homo sapiens, UniProt Q14671 828-1176, N1043S;Q1047A).
T2 sequence: T1 sequence with I216S, L220A
The essentials:
as §1

In the next assay the target is PUM1 PUF domain R8-SWS (Homo sapiens, UniProt Q14671 828-1176, N1122S;Y1123W;Q1126S). A digest of the protocol: as §1
The target in a further assay is PUM1 PUF domain R3-VRT (Homo sapiens, UniProt Q14671 828-1176, C935V;Q939T). A digest of the protocol:
as §1

For a further assay, the target named is PUM1 PUF domain R4-DWR (Homo sapiens, UniProt Q14671 828-1176, N971D;H972W;Q975R). The essentials: as §1
The target in a further assay is PUM1 PUF domain R7-LSS (Homo sapiens, UniProt Q14671 828-1176, S1079L;N1080S;E1083S). A digest of the protocol: as §1
In a further assay the target is PUM1 PUF domain R7-RCG (Homo sapiens, UniProt Q14671 828-1176, S1079R;N1080C;E1083G). A digest of the protocol: as §1
Another assay addresses PUM1 PUF domain R1-KGM (Homo sapiens, UniProt Q14671 828-1176, S863K;R864G;Q867M). A digest of the protocol:
as §1

The next assay addresses PUM1 PUF domain R1-YPR (Homo sapiens, UniProt Q14671 828-1176, S863Y;R864P;Q867R). The essentials:
as §1

For the sequence “GGCUAGAACUAGUGGAUCCCCCGGCGCCCGGCGGCUCGAGCCCGGGUAAGUGUAAAGAGUCUGCAUGCCGCCGGGCGCCAUGCCUGCAGGUCGACUCUAGAAAACAUG”, in the assay with PUM1 PUF domain R2-KRG, the binding signal is 4.1 log2 enrichment (interaction score). In the case of “GGCUAGAACUAGUGGAUCCCCCGGCGCCCGGCGGCUCGAGCCCGGGUAAGUCUAAAUAGUCUGCAUGCCGCCGGGCGCCAUGCCUGCAGGUCGACUCUAGAAAACAUG”, in the assay with PUM1 PUF domain R7-KYN, the binding signal was 3.09 log2 enrichment (interaction score).

For “GGCUAGAACUAGUGGAUCCCCCGGCGCCCGGCGGCUCGAGCCCGGGUAAGUGUAAAUAGUCUGCAUGCCGCCGGGCGCCAUGCCUGCAGGUCGACUCUAGAAAACAUG”, the binding signal with PUM1 PUF domain R3-IRT was 4.08 log2 enrichment (interaction score); with PUM1 PUF domain R6-IYL, 4.93 log2 enrichment (interaction score); in the assay with PUM1 PUF domain R6-SYA it was 2.48 log2 enrichment (interaction score); in the assay with PUM1 PUF domain R8-SWS, 2.46 log2 enrichment (interaction score); in the assay with PUM1 PUF domain R3-VRT, 3.97 log2 enrichment (interaction score). In the case of “GGCUAGAACUAGUGGAUCCCCCGGCGCCCGGCGGCUCGAGCCCGGGUAAGUGUACAUAGUCUGCAUGCCGCCGGGCGCCAUGCCUGCAGGUCGACUCUAGAAAACAUG”, in the assay with PUM1 PUF domain R4-DWR, the binding signal is 6.69 log2 enrichment (interaction score). In the case of “GGCUAGAACUAGUGGAUCCCCCGGCGCCCGGCGGCUCGAGCCCGGGUAAGUGUAUAUAGUCUGCAUGCCGCCGGGCGCCAUGCCUGCAGGUCGACUCUAGAAAACAUG”, the binding signal with PUM1 PUF domain R4-DWR is 5.3 log2 enrichment (interaction score).

On to “GGCUAGAACUAGUGGAUCCCCCGGCGCCCGGCGGCUCGAGCCCGGGUAAGUUUAAAUAGUCUGCAUGCCGCCGGGCGCCAUGCCUGCAGGUCGACUCUAGAAAACAUG”, for which the values for the binding signal with PUM1 PUF domain R7-LSS and with PUM1 PUF domain R7-RCG were 2.47 log2 enrichment (interaction score) and 2.43 log2 enrichment (interaction score), respectively. As for “GGCUAGAACUAGUGGAUCCCCCGGCGCCCGGCGGCUCGAGCCCGGGUAAGUGUAAAUCGUCUGCAUGCCGCCGGGCGCCAUGCCUGCAGGUCGACUCUAGAAAACAUG”, the binding signal in the assay with PUM1 PUF domain R1-KGM is 2.83 log2 enrichment (interaction score); in the assay with PUM1 PUF domain R1-YPR, 3.29 log2 enrichment (interaction score). As to “GGCUAGAACUAGUGGAUCCCCCGGCGCCCGGCGGCUCGAGCCCGGGUAAGUGUAAAUUGUCUGCAUGCCGCCGGGCGCCAUGCCUGCAGGUCGACUCUAGAAAACAUG”, the binding signal with PUM1 PUF domain R1-KGM was 0.32 log2 enrichment (interaction score); with PUM1 PUF domain R1-YPR, 5.44 log2 enrichment (interaction score).
